An excerpt weighted towards active compounds, which were near 3.5% of everything screened.
FBW7 activator = activators of human E3 ligase FBW7; 650,000 tested, 0.13% active; AID 1259310; Q969H0; normalized activity (activation), % at 26.1 µM; AlphaScreen FBW7–phospho-cyclin E peptide binding, activator screen; in the data active = normalized activity above about 1.9%;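 note: purified mutant Fbw7 with reduced substrate affinity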
MITF primary = inhibitors of human MITF. O75030. AlphaScreen MITF homodimerization, bead proximity signal. inhibition, % at 2.6 µM. 650,000 tested, 0.91% active; in the data active = inhibition above about 50%
TEAD-YAP block = TEAD-YAP interaction inhibition. HEK-TIYL cells, TEAD-Gal4/YAP UAS-luciferase luminescence. inhibition, % at 9.12 µM. 640,000 tested, 1.4% active. AID 1259422; in the data active = inhibition above about 32%
GPR151 ag = human GPR151 activation. activation, % at 11.2 µM. AID 1508602. 650,000 tested, 1% active. PathHunter beta-arrestin GPR151 cells, luminescence; in the data active = activation above about 4.9%
Target sequence (Q8TDV0 whole entry, looked up): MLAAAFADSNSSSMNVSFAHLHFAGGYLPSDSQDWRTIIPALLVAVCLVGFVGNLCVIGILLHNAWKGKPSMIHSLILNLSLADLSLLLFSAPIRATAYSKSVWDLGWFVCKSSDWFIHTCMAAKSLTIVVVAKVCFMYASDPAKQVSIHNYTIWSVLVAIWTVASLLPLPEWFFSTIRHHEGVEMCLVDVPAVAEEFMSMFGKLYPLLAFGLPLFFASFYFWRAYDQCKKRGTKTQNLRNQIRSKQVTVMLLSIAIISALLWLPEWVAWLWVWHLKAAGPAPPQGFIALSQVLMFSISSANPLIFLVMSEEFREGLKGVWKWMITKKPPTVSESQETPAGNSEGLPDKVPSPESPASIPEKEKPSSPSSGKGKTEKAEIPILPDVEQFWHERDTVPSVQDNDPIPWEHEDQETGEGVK
Numbers stand for hits; – = inactive.

SMILES	FBW7 activator	MITF primary	TEAD-YAP block	GPR151 ag
CN(C)[C@@H]1CCN(Cc2ccccc2)C[C@@H]1CCC(=O)Nc1cccc(Cl)c1	–	–	–	–
CCCc1cc(=O)[nH]c2nnc(SCC(=O)N3CCN(c4ccccc4)CC3)n12	–	–	–	–
CCNc1ncc(C(=O)Nc2ccc(NC(C)=O)cc2)s1	–	–	–	–
Cc1ccc2[nH]c(C)c(CCNS(=O)(=O)c3cc([N+](=O)[O-])ccc3C)c2c1	–	–	–	–
O=C(NC1CC1)c1ccc(-c2cnc3c(NC4CCC(O)CC4)nccn23)cc1 (stereo unspecified)	–	–	51	–
Cc1ccc(C(=O)Nc2ccc(OCC(=O)O)cc2)cc1	–	–	37.0	–
O=C(Nc1ccc(Br)cc1)c1ccc(F)c(S(=O)(=O)NC2CCCCCC2)c1	–	–	40	–
C=C(C)CN(CC)Cc1ccc(C(N)=O)c(=O)[nH]1	–	–	–	–
Cc1cc(C(F)(F)F)c(C#N)c(SCc2nnc(-c3ccccc3)o2)n1	–	–	41.1	–
O=C(/C=C/c1ccco1)NC(=S)Nc1ccc(NC(=O)c2ccco2)cc1	–	–	68.8	–
COc1ccccc1OCCN1C(=O)C(=O)c2cc(Br)ccc21	–	–	34.0	–
Oc1ccc(-c2cnc(-c3ccc(O)cc3)nc2)cc1	–	–	95	–
NNC(=O)Nc1cccc2nsnc12	–	–	66	–
CCCCNCC(=O)Nc1ccccc1N1CCCCCC1	–	–	–	–
C=CCc1ccc(OCCCNC(C)CC)c(OC)c1 (stereo unspecified)	–	–	–	–
COc1ccc(C)cc1-n1c(C)cc(/C=C2/C(=N)N3C=CSC3=NC2=O)c1C	–	–	51	–
O=C(NCCCN1CCOCC1)c1ccc([N+](=O)[O-])o1	–	–	–	–
CN(C)c1ccc(C2C(=O)N(C3CCCCC3)CC(=O)N2Cc2cccs2)cc1 (stereo unspecified)	–	–	–	–
Oc1c(C(Nc2cccnc2)c2ccccc2F)ccc2cccnc12 (stereo unspecified)	–	51	75	–
OCCCNc1cc(-c2cccc(C(F)(F)F)c2)nc(-c2cccnc2)n1	–	–	–	–
COC(=O)/C(N=Nc1ccc(-c2ccccc2)cc1)=C(/O)CCl	–	–	61	–
O=c1c2c(-c3ccccc3)csc2ncn1/N=C/c1ccc(O)c(O)c1O	–	61.8	–	–
C=CCOc1ccc(C(=O)Nc2ccccn2)cc1	–	–	52	–
COc1cc(CO)ccc1OCc1cccc(F)c1	–	–	–	–
CCCNc1nc(Nc2ccc3ncccc3c2)nc2c1ncn2-c1ccsc1	–	–	48.3	–
SMILES	FBW7 activator	MITF primary	TEAD-YAP block	GPR151 ag
CC(C)(C)c1ccc(OCC(=O)Nc2nccs2)c(Br)c1	–	–	91	–
COc1ccc(C(=O)Nn2c(SCC(=O)N3CCCC3)nc3ccccc3c2=O)cc1	–	–	78	–
CCOC(=O)c1c(NC(N)=O)sc2c1CCCC2	–	–	–	–
Nc1ccc2nc(-c3cccc(O)c3)[nH]c2c1	–	–	42	–
O=C(/C=C/Nc1ccc(Br)cc1F)c1ccco1	–	–	43	–
O=C(Cn1cnc2scc(-c3ccccc3)c2c1=O)Nc1ccccc1F	–	–	–	–
C=CCn1cc(/C=c2\sc3n(c2=O)C(c2ccc(Cl)cc2)C(C(=O)OCC)=C(C)N=3)c2ccccc21 (stereo unspecified)	–	–	–	–
O=C1c2c(O)ccc(O)c2C(=O)c2c(O)ccc(O)c21	–	–	–	–
O=C(CNCc1cccnc1)Nc1ccc(OC(F)(F)F)cc1	–	–	–	–
c1ccc(-n2cnc3c(NC4CC4)nc(Nc4cnccn4)nc32)cc1	–	–	51	–
CN(C)/C=C/C=C1\CCC/C(=C\N(C)C)C1=O	–	52.5	–	–
Cc1ccc(-c2csc(/C(C#N)=C/c3ccc(Cl)cc3Cl)n2)cc1	–	–	–	–
O=C(O)c1ccc(N/N=C/C2=C(N3CCOCC3)C(=C\c3ccccc3)/CC2)cc1	–	62.2	–	–
CCOC(=O)CNC(=O)CSc1ncnc2scc(-c3ccc(Cl)cc3)c12	–	–	–	–
Cc1ccc2nc(-c3ccc(O)c(O)c3)cn2c1	–	–	54.4	–
O=C(CCC(=O)N/N=C\c1ccccn1)N/N=C\c1ccccn1	–	–	–	–
Nc1cc([N+](=O)[O-])cc2s[nH]c(=O)c12	–	–	–	–
COC(=O)c1c(NC(=O)c2ccc(OC)cc2)sc2c1CCN(Cc1ccccc1)C2	–	–	–	–
CN1CCN(C(=O)CN(c2cccc(Cl)c2)S(=O)(=O)c2ccc(Cl)cc2)CC1	–	–	–	–
CC(Oc1ccc2c3c(c(=O)oc2c1)CCCC3)C(=O)O (stereo unspecified)	–	–	–	–
COCCCNC(=O)Cc1cn(C)c2ccccc12	–	–	–	–
CN(C)/C(=N\S(=O)(=O)c1ccc(Cl)cc1)c1ccccc1	–	–	–	–
Oc1ccc(Nc2nccn3c(-c4ccc(F)cc4)cnc23)cc1	–	–	53	–
O=C(NCc1ccccn1)c1cccc(OC2CCN(C(=O)C3=CCCCC3)CC2)c1	–	–	–	–
CC1CC(C)CN(c2nc(N)ncc2[N+](=O)[O-])C1 (stereo unspecified)	–	–	49	–
SMILES	FBW7 activator	MITF primary	TEAD-YAP block	GPR151 ag
COc1cc(/C=N/O)ccc1OCc1ccc(C(=O)O)cc1	–	–	94	–
Cc1cccc(-n2ncc3c(N4CCN(c5ccccc5)CC4)ncnc32)c1	–	–	–	–
CC(=O)c1cccc(Nc2c3c(nc4ccccc24)CCC3)c1	–	–	56	–
CCN(CC)c1nc(Nc2ccc3c(c2)OCO3)nc(Nc2ccncn2)n1	4.0	–	–	–
COc1cc2nc(Nc3nc4ccccc4n3C)nc(NCc3cccc(C(F)(F)F)c3)c2cc1OC	–	–	39	–
CCc1cccc(CC)c1-n1c(SCC(=O)NC)nnc1-c1cccnc1	–	–	–	–
OCCCNc1ccc2ncc(-c3ccc(F)cc3)n2n1	–	–	54	–
Cc1ccc(-n2c(SCC(=O)N3CCC(C)CC3)nc3n[nH]c(C)c3c2=N)cc1C	–	–	–	–
COc1cc(Nc2nc(NCCN3CCOCC3)c3ncn(-c4ccsc4)c3n2)cc(OC)c1OC	–	–	49	–
OCCN1CCN(c2cc(-c3ccc(F)cc3)nc(-c3cccnc3)n2)CC1	–	–	–	–
CC1(C)O[C@]2(CCC3C4CC[C@H]5CCCC[C@]5(C)C4CC[C@@]32C)CN1C(=O)CSC1=NCCN1 (stereo partly specified)	–	–	33	–
COc1ccc(NC(=O)c2cc3c(=O)oc4ccccc4c3s2)cc1OC	–	–	–	–
Cc1cccc(C(=O)N[C@H]2C[C@H]3C(=O)N[C@@H](C)C(=O)N3C2)c1	–	–	–	–
c1cc(-n2cnc3c(Nc4ccc5c(c4)OCO5)nc(Nc4ccc(N5CCOCC5)cc4)nc32)cs1	–	–	41.8	–
CCOCCOC(=O)C1=C(C)NC2=C(C(=O)CC(c3ccc(OC)cc3)C2)C1c1ccc(Cl)cc1Cl (stereo unspecified)	–	–	–	–
COc1ccc(CNC(=O)c2c(C)[nH]c(C(C)=O)c2C)cc1	–	–	58	–
